Among the data in PubChem BioAssay AID1224817 (Yan Lab, Georgia Cancer Center, Augusta University, 2016) are log2 luciferase activity ratio values, retold here.

Hit rate of the full screen: of about 2,000 compounds, about 25 (1%) were called active. This excerpt belongs to a sample that is enriched for actives. Values without a mark were called inactive.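 How the source made its calls: active means log2 luciferase ratio at or below -0.5849, meaning signal at two thirds of solvent-only control or lower; inactive means the rest.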

A short description of this test: inhibitors of EIF4E gene expression, primary screen, cell-based, HT1080, luciferase reporter (AID 1224817).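 Further: luciferase reports endogenous eIF4E expression since it is co-expressed from the native EIF4E locus.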 To be noted: HT1080 EIF4E-luc2 knock-in reporter, 16 h, at 2.5 µM, stronger effect = lower value.
In the case of `COc1cc2c(cc1OC)C(CCN)=NCC2`, the log2 luciferase activity ratio was -0.216.
For `O=C(O)/C=C/C(=O)Nc1cccc2c1-c1ccccc1C2=O` the value was -0.335; for `NCCNCC(O)CO` (stereo unspecified), 0.073; for `NNC(=O)Cc1cccnc1`, 0.269.
For `Cc1ccc(C2(C)CC/C(=N/N=C3/CCC(C)(c4ccc(C)c(C)c4)c4cc(C)c(C)cc43)c3cc(C)c(C)cc32)cc1C` (stereo unspecified) the value was 0.135; for `CC(C)(C)c1cc(Br)c(O)c(CN(Cc2cc(C(C)(C)C)cc(Br)c2O)C2CCCCC2)c1`, 0.147.
In the case of `NNC(=O)CS(=O)(=O)Nc1ncccn1`, the log2 luciferase activity ratio was -0.266.
For `O=C(O)/C(=C/c1ccccc1)c1ccccc1` the value was -0.172; for `C=C[C@]1(C)C[C@@H](OC(=O)CO)[C@@]2(C)[C@H](C)CC[C@]3(CCC(=O)[C@H]32)[C@@H](C)[C@@H]1O`, 0.127; for `C[N+]1(CCC(=O)c2ccccc2)CCC2CCC(C2)C1` (stereo unspecified), 0.0296.
Regarding `CCOc1ccc2c(ccc(/C=C\c3cc(C)c4cccnc4c3O)[n+]2C)c1`, the log2 luciferase activity ratio was -0.823 (active).
For `Cc1cc(N2CCOCC2)nc2ccc(Cc3ccc4nc(N5CCOCC5)cc(C)c4c3)cc12`, the log2 luciferase activity ratio was 0.197.
For `CC(C)Cn1cnc2c(Sc3c([N+](=O)[O-])ncn3C)nc(N)nc21` the value was -0.473; for `NC1(C(=O)NC2(C(=O)O)CCCC2)CCCC1`, 0.0359; for `CN(C)CCCn1c2c3ccccc3ccc2c2oc(=O)c3ccccc3c21`, -0.461.
The same measure for `O=C(O)[C@H](c1ccccc1)[C@@H](C(=O)O)c1ccccc1`: -0.0929; for `CC(C)Cn1cnc2c(SCc3ccc(Cl)cc3Cl)nc(N)nc21`: 0.484; for `Cc1cc2ccccc2c[n+]1CC(O)C[n+]1cc2ccccc2cc1C`: -0.0398.
For `NCCSc1nc(-c2ccccc2)c(-c2ccccc2)o1` the value was -0.0133; for `N=C1C(O)C2(I)c3ccccc3N3C(=N)C(O)C4c5ccccc5N1C4C32` (stereo unspecified), 0.988; for `CN(C)c1ccc2nc3c(C(=O)O)cc(=O)c(O)c-3oc2c1`, -2.21 (active).
In the case of `CN(C)Cc1cc(C(=O)O)cc(CN(C)C)c1O`, the log2 luciferase activity ratio was -0.293.
In the case of `NC(N)=NC(N)=Nc1ccc(S(N)(=O)=O)cc1`, the log2 luciferase activity ratio was -0.0076.
The same measure for `COc1c2c(cc3c1[C@@H]1Oc4c(ccc(O)c4CC=C(C)C)[C@@H]1CO3)OC(C)(C)C=C2`: -0.0761; for `O=C1N[C@@H]([C@H]2CC[C@H](Cl)CN2)C(=O)N[C@H]1[C@H]1CC[C@H](Cl)CN1`: -0.835 (active); for `Cn1c(=S)c2[nH]c(SCCCc3ccccc3)nc2n(C)c1=O`: 0.0675.
Regarding `CN(C)Cc1ccc(O)c(CN(C)C)n1`, the log2 luciferase activity ratio was -0.0218.
The same measure for `Nc1nc2c(c(=O)[nH]1)NC(CCNc1ccc(C(=O)O)cc1)CN2` (stereo unspecified): -0.0715.
For `Cc1nc(CN2CCCCC2)c(O)c(=O)[nH]1` the value was -0.0244; for `CN1CC(c2ccccc2)C(O)(C2(c3ccccc3)CN(C)CC(c3ccccc3)C2=O)C(c2ccccc2)C1` (stereo unspecified), -0.0781.
For `N[C@H](C(=O)O)[C@H]1ON=C(Cl)[C@@H]1O` the value was -0.333; for `O=C(O)C(O)C(O)C(O)C(=O)CO` (stereo unspecified), -0.272; for `Ic1ccc2c(c1)N(c1ccccc1)c1cc(N=c3ccc4nc5ccc(I)cc5n(-c5ccccc5)c-4c3)ccc1N2`, 0.338.
Turning to `O=C(O)CCn1cnc2c(=S)nc[nH]c21`, the log2 luciferase activity ratio is -0.179.
With `Cn1cnc([N+](=O)[O-])c1Sc1nc(N)nc2c1ncn2C1CC(O)C(CO)O1` (stereo unspecified), the log2 luciferase activity ratio was -0.645 (active).
For `CC(C)=CCNc1ncnc2c1c(C#N)cn2C1OC(CO)C(O)C1O` (stereo unspecified) the value was -0.135; for `C=C1C(=O)O[C@H]2[C@H]1[C@H](OC(=O)/C(C)=C\C)CC(=C)[C@@H]1[C@H](O)[C@H]3O[C@@]3(C)[C@@]12O`, 0.0107; for `O=C1c2ccccc2C(=O)N1CCCSc1ccccc1`, 0.412.
Turning to `O=C(O)/C=C\C(=O)Nc1ccccn1`, the log2 luciferase activity ratio is 0.0837.
For the compound `O=C(O)CSCC(=O)c1ccccc1`, the log2 luciferase activity ratio is -0.355.
As to `Nc1ccc(S(=O)(=O)NCCS(=O)(=O)O)cc1`, the log2 luciferase activity ratio is -0.13.
For `O=C(O)Cc1c[nH]c2ccc(F)cc12` the value was -0.736 (active).
The same measure for `CNC1C(OC2C(OC3C(O)C(O)C(N=C(N)N)C(O)C3N=C(N)N)OC(C)C2(O)/C=N/NC(N)=S)OC(CO)C(O)C1O` (stereo unspecified): -0.0125.
As to `O=C(O)C/C=C/CC(=O)O`, the log2 luciferase activity ratio is -0.0603.
The same measure for `CN(C)CCCN=c1c2ccccc2n(C)c2[nH]c(=O)n(C)c(=O)c12`: -0.0932; for `OC1C(O)C(O)C(O)C(O)C1O` (stereo unspecified): -0.102.
In the case of `C=C1C(=O)OC2CC(C)C3(O)CCC(=O)C3(C)CC12` (stereo unspecified), the log2 luciferase activity ratio was -0.237.
For `O=C(O)CC(Sc1ccccc1)c1ccccc1` (stereo unspecified) the value was 0.113; for `N#CC[N+]1(Cc2ccccn2)CCCC1`, -0.0477; for `O=[N+]([O-])c1cc(Cl)cc2c1nc(NCCO)c1ccccc12`, 0.0337.
The same measure for `N=C(N)SCc1cccc2c(=O)cc(-c3ccccc3)oc12`: -0.583; for `C/C(=N\NC1=NCCN1)c1cn(C2=NCCN2)nc1C`: 0.0578.
The same measure for `O=[N+]([O-])c1ccc(C2=Nn3c(nnc3-c3ccc(Cl)cc3)SC2)o1`: 0.0802.
Turning to `Cc1cc(=O)oc2c(OS(C)(=O)=O)c(OS(C)(=O)=O)ccc12`, the log2 luciferase activity ratio is 0.0541.
For `O=C1c2cccc([N+](=O)[O-])c2C(=O)N1c1ncn[nH]1` the value was -0.0931; for `COc1nc(N)nc2c1ncn2C1CC(O)C(CO)O1` (stereo unspecified), 0.0307.
The same measure for `CN(CCc1ccccn1)c1ccc2c(c1)C(=O)c1ccccc1-2`: 0.213.
The same measure for `Cn1cc(NC(=O)c2cc(NC(=O)c3cc(NC=O)cn3C)cn2C)cc1C(=O)NCCC(=N)N`: -0.0884; for `COc1ccc2c(c1)O[C@H]1c3ccc(O)cc3OC[C@@H]21`: 0.161.
Consider `CC12CCC3c4ccc(O)cc4CCC3C1C/C(=N\O)C2O` (stereo unspecified), for which the log2 luciferase activity ratio is -0.14.
The same measure for `OCCNc1ncnc2c1ncn2C1OC(CO)C(O)C1O` (stereo unspecified): -0.0424; for `COc1ccc(CCN(C)CCCC(C#N)(c2ccc(OC)c(OC)c2)C(C)C)cc1OC` (stereo unspecified): -0.662 (active).
Turning to `C/C(=N\[N+](C)(C)C)c1ccc(C)c(C)c1`, the log2 luciferase activity ratio was -0.284.
Take `O=c1ccc2nc3ccc(O)cc3oc-2c1`: the log2 luciferase activity ratio is -0.212.
For `CCCCN(c1ccccc1)c1ncnc2c1cnn2C` the value was -0.0702; for `Cc1nn(-c2ccc(S(=O)(=O)[O-])cc2)c([O-])c1N=[N+](C)c1ccc(-c2ccc(N=Nc3ccc4c(S(=O)(=O)[O-])cc(S(=O)(=O)[O-])c(N)c4c3[O-])c([O-])c2)cc1[O-].[Cu+2].[Cu+2].[Na+]`, 0.162.
On to `O=C(O)c1ccc(NS(=O)(=O)Cc2ccccc2)cc1`, for which the log2 luciferase activity ratio was 0.0192.
For `CC1CN(CCO)CCN1c1ccccc1` (stereo unspecified) the value was 0.393.
For `NC(Cc1c[nH]c2ccc([N+](=O)[O-])cc12)C(=O)O` (stereo unspecified) the value was 0.208.
For `CN1CCN(CC(=O)N2c3ccccc3Sc3cc4ccccc4cc32)CC1` the value was 0.0693; for `COc1ccc(C[N+](C)(C)N)cc1OC`, -0.225.
Take `COC(=O)[C@]1(C)CCC[C@]2(C)C3=CC(=O)[C@@]4(C(C)C)O[C@H]4[C@]3(O)CC[C@@H]12`: the log2 luciferase activity ratio was -0.359.
The same measure for `CC(C)(C)CC(C)(C)c1cc(O)c(O)c(CN2CCCCC2)c1`: -0.183; for `O=P(O)(CCP(=O)(O)c1ccccc1)c1ccccc1`: 0.225; for `O=C(O)C1C(C(=O)O)C2C(=O)C=CC1N2Cc1ccccc1` (stereo unspecified): 0.0328.
Turning to `CC(=O)[C@H]1CC[C@@H]2[C@]1(C)CC=C1[C@]23C=C[C@]2(C[C@@H](O)CC[C@]12C)C(C(=O)O)C3C(=O)O` (stereo partly specified), the log2 luciferase activity ratio was -0.137.
For `O=C1C(Cl)=C(Sc2nnc3c4ccccc4c4ccccc4c3n2)C(=O)c2ccccc21` the value was 0.552; for `Cc1cc(N2CCCCC2)nc2ccc(Cc3ccc4nc(N5CCCCC5)cc(C)c4c3)cc12`, 0.559.
For `CS(=O)(=O)Nc1ccc(Nc2c3ccccc3nc3ccccc23)cc1` the value was 0.308.
The same measure for `Oc1c(C(O)(c2ccccc2)c2ccc3ccccc3c2O)ccc2ccccc12`: 0.313; for `Oc1c(Cl)cc(C(c2cc(Cl)c(O)c(Cl)c2)C(c2cc(Cl)c(O)c(Cl)c2)c2cc(Cl)c(O)c(Cl)c2)cc1Cl`: -0.198; for `O=C(O)CNC(=O)C1NC(C(F)(F)F)(C(F)(F)F)OC1(C(F)(F)F)C(F)(F)F` (stereo unspecified): 0.305.
For `Oc1ccc(-c2nc(-c3cccnc3)c(-c3ccc(F)cc3)[nH]2)cc1`, the log2 luciferase activity ratio is -0.338.
The same measure for `CN(C)CCC(=O)[C@@]1(O)CC[C@H]2[C@@H]3CC=C4C[C@@H](O)CC[C@]4(C)[C@H]3CC[C@@]21C`: 0.263; for `O=C(O)CNC(=O)c1ccccc1O`: 0.226.
For the compound `NC(CC(=O)O)(Cc1ccccc1)C(=O)O` (stereo unspecified), the log2 luciferase activity ratio is -0.129.
The same measure for `O=C(O)C1Cc2c([nH]c3ccccc23)C(CCCCO)N1` (stereo unspecified): -0.0145.
With `Cc1cc(=Nc2ccc3c(c2)c(N)cc(C)[n+]3C)nc(N)n1C`, the log2 luciferase activity ratio is -0.0953.
The same measure for `OC1(c2ccccc2)c2ccccc2NC2=NCCN21` (stereo unspecified): 0.416; for `O=C(O)C1C(C(=O)O)C(C(=O)O)C1C(=O)O` (stereo unspecified): -0.115; for `Nc1ccccc1N=Nc1c(S(=O)(=O)O)cc2cc(S(=O)(=O)O)cc(O)c2c1O`: -0.0279.
The same measure for `Cc1ccccc1C(=N)c1ccccc1Cc1cccc2ccccc12`: 0.0556; for `CN(C)CC(O)c1ccc(Cl)c2ccccc12` (stereo unspecified): -0.0364.
For the compound `NCc1ccc(C(=O)O)cc1`, the log2 luciferase activity ratio was 0.304.
With `CC(=O)Nc1cc(CN2CCCCC2)c(O)c2ncccc12`, the log2 luciferase activity ratio was -0.0787.
For `O=S(=O)(O)C(c1ccccc1)C(O)c1ccccc1` (stereo unspecified), the log2 luciferase activity ratio is -0.161.
